# Bioassay records deposited in PubChem by National Center for Advancing Translational Sciences (NCATS).
# Hits are enriched below; roughly 21% of the tested compounds scored in any of these assays.
# ClpP mod: qHTS Assay for Activators of ClpP; ATP-dependent Clp protease proteolytic subunit (Bacillus subtilis (strain 168)), P80244; actives 1.9% (n = 340,000); Potency, µM (series often up to 57.5 µM), inactives show top-dose activity change, negative = active; purified B. subtilis ClpP, FRET peptide cleavage, 20 min; active means well fitted falling curve with a large enough effect; inconclusive means small, poorly fitted or top-dose-only effect; inactive means no such curve, though single readings can be large or run the other way; further: potency means the concentration at half of the fitted maximal effect; the source files actives as falling curves though it sought activators and does not explain the sign; nearly all actives have a fitted effect of over 65% in size
#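 Purified B. subtilis ClpP, 10 microg/mL final in Tris/HCl pH8 with KCl, BSA, glycerol and Tween-20, cleaved an Abz/nitrotyrosine-quenched decapeptide. Fluorescence (ex 320, em 430) was read at 0 and 20 min at room temperature. Delta was normalized to 5.8 microM ADEP and DMSO/no-enzyme controls.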
# IL1B secr inh: blocks inflammasome-driven IL-1 beta release; THP-1 LPS/ATP IL-1B secretion, AlphaLISA, 16 h; active compounds read low; activity change, % at 57.5 µM; actives 4.7% (n = 360,000); in the data active means activity change below about -50%; inconclusive means mostly about -30% to -49%; further: on the % scale 0 is the no-effect control and ±100 the full control effect
#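 THP-1 cells pretreated 1 hr with compounds (up to 57.5 uM final), then stimulated with LPS (250 ng/mL final) plus ATP (1.25 mM final); secreted IL-1B measured by AlphaLISA after 16 hr, decreased signal indicating inhibition.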
# DRD3 antagonist: blocks the human D3 dopamine receptor. P35462. D3R cells, DiscoveRx beta-arrestin luminescence, antagonist mode; active compounds read low. max response, negative = inhibition, %. actives 2.5% (n = 360,000). AID 652054; in the data active means max response below about -50%; inconclusive means no clear call, values can overlap the other calls; further: on the % scale 0 is the no-effect control and ±100 the full control effect
# Target sequence (P35462 whole entry, looked up): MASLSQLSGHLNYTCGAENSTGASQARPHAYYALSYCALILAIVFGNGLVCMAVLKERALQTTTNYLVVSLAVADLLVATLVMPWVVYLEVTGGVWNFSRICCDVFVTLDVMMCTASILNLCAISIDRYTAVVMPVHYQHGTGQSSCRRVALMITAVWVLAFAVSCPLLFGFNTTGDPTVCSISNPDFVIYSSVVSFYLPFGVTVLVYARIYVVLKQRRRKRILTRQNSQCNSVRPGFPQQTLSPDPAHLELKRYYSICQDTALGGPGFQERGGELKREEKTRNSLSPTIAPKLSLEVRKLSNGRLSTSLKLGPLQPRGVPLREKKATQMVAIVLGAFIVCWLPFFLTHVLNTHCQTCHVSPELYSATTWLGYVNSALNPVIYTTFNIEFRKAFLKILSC
#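 Cells expressing the human receptor were seeded at 1500 cells/well, incubated overnight at 37 degrees C in 5% CO2, then exposed to library compounds with dopamine controls for 90 minutes at 37 degrees C before luminescent detection.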
# TDP1 cell CPT: DT40-hTDP1 cell growth loss with CPT; chicken DT40 Tdp1-/-;hTDP1 cells + 20 nM CPT, ATP luminescence, 48 h; AID 686979; actives 12% (n = 420,000); Potency, µM (series often up to 46.2 µM), without a hit: top-dose activity change, negative = growth inhibition, most hits filed as inhibitors; further: potency means the concentration at half of the fitted maximal effect; on the % scale 0 is the no-effect control and ±100 the full control effect; nearly all actives have a fitted effect of over 55% in size
#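 Chicken DT40 Tdp1-/- cells stably complemented with human TDP1 were seeded at 400 cells/well in medium containing 20 nM camptothecin, exposed to pin-transferred compounds, and grown at 37 °C for at least 48 hr. Viability was read as ATP luminescence.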
# TDP1 cell noCPT: qHTS for Inhibitors of human tyrosyl-DNA phosphodiesterase 1 (TDP1): qHTS in cells in absence of CPT | actives 15% (n = 420,000) | Potency, µM (highest dose often 46.2 µM), for the others: top-dose activity change, negative = growth inhibition, usual class: inhibitors | DT40 Tdp1-/- hTDP1 cells, no CPT, ATP luminescence, 48 h; further: potency means the concentration at half of the fitted maximal effect; on the % scale 0 is the no-effect control and ±100 the full control effect; nearly all actives have a fitted effect of over 55% in size
#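 Readout: luminescence from CellTiter-Glo after 30 min in the dark at RT. Cells: DT40 Tdp1-/- with stable hTDP1, 400/well. Exposure: compounds alone, ≥48 hr, 37 °C.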
# D3 ag: agonists of human D3 dopamine receptor; AID 652048; max activation, %; actives 0.58% (n = 410,000); D3R DiscoveRx beta-arrestin cells, luminescence, 90 min; in the data active means max activation above about 30%; further: 0% is about no effect
#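 Agonist mode: compounds and dopamine controls were applied to plated cells for 90 min at 37 degrees C after an overnight attachment at 1500 cells/well. Luminescent read-out followed 30 - 60 minutes at room temperature with DiscoveRx detection reagent.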
# Numbers without * were called inactive; ? = inconclusive; / = no result shown. Unless noted, the call rests on the fitted dose curve; in most records, active means well fitted inhibition curve with a large enough effect; inconclusive means small, poorly fitted or top-dose-only effect; inactive means flat fitted curve, though single readings scatter.
SMILES,ClpP mod,IL1B secr inh,DRD3 antagonist,TDP1 cell CPT,TDP1 cell noCPT,D3 ag
O=C(NC(c1ccccc1)c1ccc2ccccc2n1)C1CCN(CCOc2ccc(Cl)cc2)CC1 (centres undefined),-4%,-100*,1,23µM*,16µM*,12
CC(C)(C)c1ccc(/C=N/OCC(=O)NCc2ccc(F)cc2)cc1,-2%,-69*,-6,?,16µM*,12
Nc1ccc(/C=C/c2ccnc3ccccc23)cc1[N+](=O)[O-],-1%,/,/,10µM*,5µM*,/
Cc1oc(-c2cccc(NC(=O)c3ccccn3)c2)nc1CNC(=O)C#Cc1ccccc1,/,/,/,?,23µM*,/
CC1(C)CC(=O)C2=C(C1)NC1=C(C(=O)c3ccccc31)C2c1cccnc1 (centres undefined),4%,9,-24,?,?,-2
CN1CCN(c2ccc([N+](=O)[O-])cc2C(=O)c2ccccc2)CC1,-8%,12,-5,?,?,0
COc1ccc([C@H]2CC(=O)C=C(c3cccc(OC)c3OC)C2)cc1OC,1%,19,14,?,23µM*,6
CC(=O)Nc1ccc(N(C(=O)Cc2cccs2)C(C(=O)NC2CCCC2)c2ccncc2)cc1 (centres undefined),/,-6,14,6%,-26%,3
COc1ccc(CNc2oc(-c3ccc(COc4ccc(Cl)cc4)o3)nc2C#N)cc1,13µM*,/,/,-53%,?,-6
C/C(=N\Nc1cc(C)nc(-c2ccccc2O)n1)c1ccccc1O,-4%,7,27,-86%,13µM*,4
COc1ccc(S(=O)(=O)N(C)c2ccc(C(=O)Nc3ccccc3C(=O)N3CCOCC3)cc2)cc1OC,-2%,-6,7,?,-14%,1
Cc1cccc(OCC(=O)N(Cc2cccc(Cl)c2)Cc2ccco2)c1C,1%,/,/,6.5µM*,-82%,-12
O=C(C1CC1)N1CCN(c2nc3c(F)cc(F)cc3s2)CC1,0%,/,/,?,15µM*,-9
CN(C)/C=C/c1[nH]c(=O)[nH]c(=O)c1[N+](=O)[O-],0%,0,-2,0%,-23%,5
CNc1ccnc(-c2c(C)noc2C)n1,/,/,/,6%,-5%,/
Nc1nn(-c2cccc(F)n2)cc1-c1ccccc1,/,19,-8,-14%,?,-3
C=CC(=O)N1C/C=C\C(c2ccc(OC)cc2)N(Cc2ccc(F)cc2)C(=O)C1 (centres undefined),-1%,-61*,0,?,-21%,-2
CN1OC[C@@H]2CN[C@H](c3ccc(-c4cc5ccccc5o4)cc3)C[C@@H]21,4%,-10,-17,16µM*,23µM*,3
CCOc1cc(CNC(CC)CO)ccc1OCC(=O)Nc1cccc(C(F)(F)F)c1 (centres undefined),3%,-20,-7,?,26µM*,-5
CC(=O)Nc1ccc2c(c1)C(=O)c1ccccc1C2=O,-2%,-6,-10,?,?,-3
Cn1c(=O)c2c(nc(CN3CCc4ccccc4C3)n2CCCO)n(C)c1=O,/,0,3,-15%,?,2
CC(C)CNC(=S)N(CCCN(C)C)Cc1cc2cc3c(cc2[nH]c1=O)OCCO3,3%,?,0,-20%,5%,-2
CCOC(=O)C1=C(CN2CCC(C)CC2)NC(=O)NC1c1ccc(F)cc1 (centres undefined),0%,/,/,-5%,-26%,2
